# Source: PubChem BioAssay (EPA / NIEHS)
# Active and inactive are the calls of the source. How the source made its calls: active means hit-call score of the fitted dose curve at least 0.9, where 1 is the maximum; inactive means score below 0.9.
# Assay: APR_HepG2_MitoticArrest_24hr: Apredica 24-hour HepG2 Assay for Mitotic Arrest (AID 2282910)
# Details: high-content imaging, actives raise or lower the signal
# Description: APR_HepG2_24hr is a cell-based, multiplexed-readout assay that uses HepG2, a human liver cell line, with measurements taken at 24 hours after chemical dosing in a 384-well plate.APR_HepG2_MitoticArrest_24hr is one of 10 assay component(s) measured or calculated from the APR_HepG2_24hr assay. It is designed to make measurements of cell phenotype, a form of morphology reporter, as detected with fluorescence intensity signals by HCS Fluorescent Imaging technology.Data from the assay component APR_HepG2_MitoticArrest_24hr was analyzed into 1 assay endpoint. This assay endpoint, APR_HepG2_MitoticArrest_24hr, was analyzed with bidirectional fitting relative to DMSO as the negative control and baseline of activity. Using a type of morphology reporter, measures of protein for gain or loss-of-signal activity can be used to understand the signaling at the pathway-level as they relate to the gene . Furthermore, this assay endpoint can be referred to as a primary readout, because this assay has produced multiple assay endpoints where this one serves a signaling function. To generalize the intended target to other relatable targets, this assay endpoint is annotated to the cell cycle intended target family, where the subfamily is arrest.
# Cells were treated with dimethyl sulfoxide (DMSO) as a solvent control at a final concentration of 0.5% v/v or with compounds in DMSO with a resulting final DMSO concentration of 0.5% v/v. Compound treatment was done at concentrations of 0.39, 0.78, 1.56, 3.12, 6.24, 12.5, 25, 50, 100, and 200 uM in duplicate on each plate. Cells were treated with compounds for 1, 24, or 72 hr. Carbonyl […] m-chloro-phenylhydrazone (CCCP) and taxol were used as positive controls for mitochondrial function and cytoskeletal stability, respectively; DMSO served as the negative control for this experiment. Cells were fixed by the direct addition of 50 uL formaldehyde in Hank's Balanced Salt Solution (HBSS) to a final concentration of 3.7%. After incubation in the fixation medium for 30 min at room temperature (293-298 K), cells were rinsed twice with HBSS and treated with cell permeabilization buffer (16 uL of 0.5% Triton X-100) for 10 min at room temperature (293-298 K) before labeling. For mitochondrial membrane potential and mitochondrial measurements, pre-fixed cells were incubated with 50 uL of MitoTracker Red CMXRos (Invitrogen) at a concentration of 250 nM for 30 min before fixation. In the remaining cases, post-fixed cells were labeled by incubation with a multiplexed mixture of primary antibodies in HBSS for 60 min at room temperature (293-298 K) to detect immunoreactivity of c-Jun (1:500), phospho-histone H3 (1:100), phospho-histone H2A.x (1:200), p53 (1:400), alpha-tubulin (1:200) and Hoechst 33342 (2 ug/mL). Cells were labeled for multiplexed imaging on two separate plates: a) Hoechst 33342, MitoTracker Red, phospho-histone H3, and alpha-tubulin, and b) Hoechst 33342, phospho-histone H2A.x, and c-Jun. A final rinse with HBSS (50 uL) was performed before analysis. The primary and secondary antibodies for the proteins were phospho-histone H3 (rabbit anti-phospho-histone H3 and FITC-donkey anti-rabbit IgG), phospho-histone H2A.x (mouse anti-phospho-histone H2A.x and FITC-donkey anti-mouse IgG), c-Jun (rabbit anti-phospho-c-Jun and Cy3-donkey anti-rabbit IgG), p53 (sheep anti-p53 and Cy5-donkey anti-sheep IgG), alpha-tubulin (mouse anti-alpha-tubulin and Cy5-donkey anti-mouse IgG). These antibodies are available as the CellCiphr HepG2 assay kit (Millipore).Digital images of each well were captured using a Cellomics ArrayScan VTI (Thermo Scientific Cellomics) (0.8 NA objective, 0.63x optical coupler, and XF-93 filter set) at 20x magnification. The images were acquired using the autofocus feature of the ArrayScan instrument, which entails the following steps. First, the camera focuses on channel 1 (Hoechst 33342), where nuclei are identified. Second, a Z offset of 1 um is used for capturing mitochondria (MitoTracker Red). […]
SMILES,AC50,outcome
CCCCN1C(=O)[C@@H]([C@H](O)C2CCCCC2)NC(=O)C12CCN(Cc1ccc(Oc3ccc(C(=O)O)cc3)cc1)CC2,59.8 µM (active),–
CCCCCCCCCC,–,inactive
OCCOCCOCCO,–,inactive
O=C(O)[C@H](O)[C@@H](O)C(=O)O,–,inactive
O=S(=O)(O)c1ccc(N=Nc2c(O)ccc3cc(S(=O)(=O)O)ccc23)cc1,–,inactive
Cn1c(=O)c2[nH]cnc2n(C)c1=O,–,inactive
OCc1ccccc1,–,inactive
NNC(=O)c1ccncc1,–,inactive
NC(=O)N1c2ccccc2C=Cc2ccccc21,–,inactive
CNC(C)=O,–,inactive
C[C@]12C=CC(=O)C=C1CC[C@H]1[C@@H]3C[C@@H](O)[C@](O)(C(=O)CO)[C@@]3(C)C[C@H](O)[C@@]12F,–,inactive
OCCNCCO,–,inactive
O=C(O)c1cccc(C(=O)O)c1,–,inactive
C[C@@H](Oc1ccc(CNC(=O)c2cccnc2Oc2ccc3c(c2)OCO3)c(F)c1)C(=O)O,–,inactive
CCc1cccc(CC)c1N,–,inactive
CCCCCCCCN(C)C,–,inactive
COS(C)(=O)=O,–,inactive
CCOc1ccc2[nH]cc(C(=O)NCc3ccccc3)c(=O)c2n1,104 µM (active),–
CCCCOC(=O)c1ccccc1,–,inactive
CCOC(N)=O,–,inactive

SMILES,AC50,outcome
Cc1ccc(S(=O)(=O)NC(=O)NN2CCCCCC2)cc1,–,inactive
CC[C@H](C)C(=O)O[C@H]1C[C@H](O)C=C2C=C[C@H](C)[C@H](CC[C@@H](O)C[C@@H](O)CC(=O)O)[C@H]21,–,inactive
NC(=O)N(O)[C@@H]1COc2cc(OCc3ccccc3)ccc21,–,inactive
CCCCCOC(C)=O,–,inactive
CCCc1ccccc1,–,inactive
c1ccc2cc3ccccc3cc2c1,–,inactive
CCCCCCCC1CCC(=O)O1 (stereo not given),–,inactive
CC(C)CCCCCCOC(=O)C1CCCCC1C(=O)OCCCCCCC(C)C (stereo not given),–,inactive
CCCCC(CC)C(=O)OCCOCCOCCOC(=O)C(CC)CCCC (stereo not given),–,inactive
CCCCCCOC(=O)CC(CC(=O)OCCCCCC)(OC(=O)CCC)C(=O)OCCCCCC,–,inactive
COc1cc(C(C)C)c2c(c1)S(=O)(=O)N(COc1cc(=O)n3cccc(OCCN4CCCCC4)c3n1)C2=O,24 µM (active),–
Nc1ccn([C@@H]2O[C@H](CO)[C@@H](O)[C@@H]2O)c(=O)n1,–,inactive
NC(N)=O,–,inactive
O=C1CN(N=Cc2ccc([N+](=O)[O-])o2)C(=O)N1,–,inactive
c1ccc2ncccc2c1,–,inactive
C=CN1CCCC1=O,–,inactive
O=c1[nH]cnc2c1ncn2[C@H]1CC[C@@H](CO)O1,–,inactive
Cc1nc(-c2ccccn2)ncc1C(=O)Nn1cc(C)c2cc(F)ccc21,101 µM (active),–
Cc1ncc([C@@H](CCCCCCc2ccc3c(n2)NCCC3)CC(=O)O)cn1,0.0392 µM (active),–
OC(CCl)CCl,–,inactive
